# Test results as given in PubChem BioAssay (NCI).
# About 79,000 compounds went through this panel and 15% of them were active in at least one assay; those are over-represented in the sample as a whole. Values without a mark were called inactive. Active and inactive are the calls of the source. No stated cut-off is given here; in the data, active means growth inhibition above about 70%; inactive means the rest.
# Experiments:
# [1] = NCI Yeast Anticancer Drug Screen. Data for the wt1 strain (AID 149);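 further: 0% = growth of vehicle-treated wt1 cultures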; conditions: S. cerevisiae wt1 strain (SPY 50644) growth inhibition, stronger effect = higher value
# In short: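 wt1 strain grown with compound or vehicle; inhibition taken from the growth difference.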
# [2] = NCI Yeast Anticancer Drug Screen. Data for the rad50EPP+ strain (AID 151);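 further: 0% = growth of vehicle-treated control cultures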; conditions: S. cerevisiae rad50 mutant strain, stronger effect = higher value
# In short: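 In this screen, rad50EPP+ yeast were exposed to compounds. Growth inhibition was scored against vehicle-treated controls.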
# [3] = NCI Yeast Anticancer Drug Screen. Data for the rad50 strain (AID 155);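 further: 0% = growth of vehicle-only cultures of the same strain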; conditions: S. cerevisiae rad50 strain growth inhibition, stronger effect = higher value
# In short: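 DNA repair mutant yeast, compound exposure, growth read-out; inhibition is taken relative to vehicle.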
# [4] = NCI Yeast Anticancer Drug Screen. Data for the mec2-1 strain (AID 157); conditions: S. cerevisiae mec2-1 strain, stronger effect = higher value
# In short: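 Vehicle-treated cultures served as reference for growth inhibition of compound-exposed mec2-1 yeast.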
# [5] = NCI Yeast Anticancer Drug Screen. Data for the rad14 strain (AID 159);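 further: 0% = growth of vehicle-treated control cultures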; conditions: S. cerevisiae rad14 strain growth inhibition, stronger effect = higher value
# In short: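 DNA repair-defective yeast, compound-exposed; % growth inhibition derived by comparison with vehicle-treated controls.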
# [6] = NCI Yeast Anticancer Drug Screen. Data for the sgs1 mgt1 strain (AID 161);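 further: 0% = growth of cultures given vehicle only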; conditions: S. cerevisiae sgs1 mgt1 strain, stronger effect = higher value
# In short: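 Test agents were incubated with a DNA-repair-mutant yeast strain. Growth was then read and compared against vehicle-treated controls.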
# [7] = NCI Yeast Anticancer Drug Screen. Data for the CLN2oe strain (AID 163);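 further: 0% = growth of vehicle-only control cultures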; conditions: S. cerevisiae CLN2oe strain, stronger effect = higher value
# In short: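 Inhibition relative to vehicle-treated yeast is reported. Cells: strain with genetic alteration in cell-cycle control, grown with compound.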
# [8] = NCI Yeast Anticancer Drug Screen. Data for the cln2 rad14 strain (AID 165);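 further: 0% = growth equal to vehicle treated cultures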; conditions: S. cerevisiae cln2 rad14 strain, stronger effect = higher value
# In short: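 Each compound was tested on cln2 rad14 yeast. Inhibition of growth was calculated against vehicle-exposed controls.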
# [9] = NCI Yeast Anticancer Drug Screen. Data for the bub3 strain (AID 167); conditions: S. cerevisiae bub3 mutant strain, stronger effect = higher value
# In short: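 In this screen, a yeast mutant lacking normal mitotic checkpoint function is challenged with compound. Relative growth versus vehicle gives the inhibition value.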
# [10] = NCI Yeast Anticancer Drug Screen. Data for the wt2 strain (AID 169);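 further: 0% = growth of vehicle-treated yeast cultures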; conditions: S. cerevisiae wt2 strain growth inhibition, stronger effect = higher value
# In short: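 Inhibition of yeast growth was determined after compound treatment, normalised to controls receiving only vehicle.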
# [11] = NCI Yeast Anticancer Drug Screen. Data for the mlh1 strain (AID 171);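 further: 0% = growth of vehicle-treated control cultures of the same strain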; conditions: S. cerevisiae mlh1 strain growth inhibition, stronger effect = higher value
# In short: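 Vehicle-normalised growth inhibition of a repair- or checkpoint-altered yeast strain following compound treatment.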
# [12] = NCI Yeast Anticancer Drug Screen. Data for the sgs1 strain (AID 173);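 further: 0% = growth of vehicle-only control cultures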; conditions: S. cerevisiae sgs1 mutant, stronger effect = higher value
# In short: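 Screen format: yeast with repair or checkpoint alterations, compound exposure, growth read relative to vehicle.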
# [13] = NCI Yeast Anticancer Drug Screen. Data for the mlh1 rad18 strain (AID 175); conditions: S. cerevisiae mlh1 rad18 strain growth inhibition, stronger effect = higher value
# In short: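 Vehicle-treated cultures served as the reference for growth inhibition in a yeast strain carrying DNA damage repair alterations exposed to each compound.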
# [14] = at 5.0 µM (retest, dose inferred, filed as 0.5)
# [15] = at 50.0 µM (retest, dose inferred, filed as 5.0)
structure (smiles),measurement,setting,value
O=C1CC(=O)N(C2CCCCC2)C(=O)N1c1ccccc1S(=O)(=O)Oc1ccccc1,growth inhibition,[1]; at 1.2 µM,1%
same,growth inhibition,[1]; at 3.7 µM,-5%
same,growth inhibition,[1]; at 11.0 µM,-14%
same,growth inhibition,[1]; at 33.0 µM,12%
same,growth inhibition,[1]; at 100.0 µM,51%
same,growth inhibition,[2]; at 1.2 µM,-22%
same,growth inhibition,[2]; at 3.7 µM,-19%
same,growth inhibition,[2]; at 11.0 µM,-16%
same,growth inhibition,[2]; at 33.0 µM,2%
same,growth inhibition,[2]; at 100.0 µM,-49%
same,growth inhibition,[3]; at 1.2 µM,-12%
same,growth inhibition,[3]; at 3.7 µM,-3%
same,growth inhibition,[3]; [14],66%
same,growth inhibition,[3]; at 11.0 µM,-12%
same,growth inhibition,[3]; at 33.0 µM,5%
same,growth inhibition,[3]; [15],99% (active)
same,growth inhibition,[3]; at 50.0 µM,38.6%
same,growth inhibition,[3]; at 100.0 µM,33%
same,growth inhibition,[4]; at 1.2 µM,11%
same,growth inhibition,[4]; at 3.7 µM,0%
same,growth inhibition,[4]; [14],69%
same,growth inhibition,[4]; at 11.0 µM,-18%
same,growth inhibition,[4]; at 33.0 µM,13%
same,growth inhibition,[4]; [15],99% (active)
same,growth inhibition,[4]; at 50.0 µM,41%
same,growth inhibition,[4]; at 100.0 µM,36%
same,growth inhibition,[5]; at 1.2 µM,-18%
same,growth inhibition,[5]; at 3.7 µM,-22%
same,growth inhibition,[5]; at 11.0 µM,-26%
same,growth inhibition,[5]; at 33.0 µM,-18%
same,growth inhibition,[5]; at 100.0 µM,18%
same,growth inhibition,[6]; [14],3%
same,growth inhibition,[6]; [15],31%
same,growth inhibition,[6]; at 50.0 µM,54.4%
same,growth inhibition,[7]; at 1.2 µM,6%
same,growth inhibition,[7]; at 3.7 µM,-1%
same,growth inhibition,[7]; at 11.0 µM,7%
same,growth inhibition,[7]; at 33.0 µM,43%
same,growth inhibition,[7]; at 100.0 µM,72% (active)
same,growth inhibition,[8]; [14],60%
same,growth inhibition,[8]; [15],80% (active)
same,growth inhibition,[8]; at 50.0 µM,68%
same,growth inhibition,[9]; at 1.2 µM,-13%
same,growth inhibition,[9]; at 3.7 µM,0%
same,growth inhibition,[9]; [14],25%
same,growth inhibition,[9]; at 11.0 µM,2%
same,growth inhibition,[9]; at 33.0 µM,7%
same,growth inhibition,[9]; [15],42%
same,growth inhibition,[9]; at 50.0 µM,58.4%
same,growth inhibition,[9]; at 100.0 µM,32%
same,growth inhibition,[10]; at 1.2 µM,0%
same,growth inhibition,[10]; at 3.7 µM,-33%
same,growth inhibition,[10]; at 11.0 µM,-27%
same,growth inhibition,[10]; at 33.0 µM,-3%
same,growth inhibition,[10]; at 100.0 µM,41%
same,growth inhibition,[11]; at 1.2 µM,-10%
same,growth inhibition,[11]; at 3.7 µM,-19%
same,growth inhibition,[11]; at 11.0 µM,-11%
same,growth inhibition,[11]; at 33.0 µM,7%
same,growth inhibition,[11]; at 100.0 µM,46%
same,growth inhibition,[12]; at 1.2 µM,-7%
same,growth inhibition,[12]; at 3.7 µM,-5%
same,growth inhibition,[12]; at 11.0 µM,-1%
same,growth inhibition,[12]; at 33.0 µM,20%
same,growth inhibition,[12]; at 100.0 µM,56%
same,growth inhibition,[13]; [14],61%
same,growth inhibition,[13]; [15],100% (active)
same,growth inhibition,[13]; at 50.0 µM,41.4%
